PubChem BioAssay AID1159580 (chemical genetic matrix, 2015)
About 2,000 (36%) of roughly 5,500 compounds were called active. About 18% were inconclusive and are not listed. The list shows a part of the results. Unmarked numbers belong to inactive results. Cut-off read from the data, not from the text of the source: active = normalized growth mostly below about 0.91 (no sharp cut-off); inconclusive = no clear call, values can overlap the other calls; inactive = mostly above about 0.92.

Test: chemical genetic growth profiling, strain panel (AID 1159580);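 note: tested at 20 µM; growth read once vehicle control cultures reached saturation at 30 °C; 1 = growth at the plate median or of vehicle wells; lower values mean less growth of the strain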
Conditions: S. cerevisiae deletion strains, growth OD
[1] = locus YAL040C, strain CLN3, hits give low values
[2] = locus YCL061C, strain MRC1 (second series), hits give low values
[3] = locus YDR363W, strain ESC2, hits give low values
[4] = locus YER002W, strain NOP16, hits give low values
[5] = locus YGR078C, strain PAC10, hits give low values
[6] = locus YMR307W, strain GAS1, hits give low values
[7] = locus YNL175C, strain NOP13, hits give low values
[8] = locus YNL197C, strain WHI3, hits give low values
[9] = locus YNL224C, strain SQS1, hits give low values
[10] = locus YOR083W, strain WHI5 (second series), hits give low values
[11] = locus YPL241C, strain CIN2, hits give low values

Compound	normalized growth (locus YAL013W, strain DEP1, hits give low values)	normalized growth [1]	normalized growth [2]	normalized growth (locus YDR150W, strain NUM1, hits give low values)	normalized growth [3]	normalized growth [4]	normalized growth [5]	normalized growth (locus YGR229C, strain SMI1, hits give low values)	normalized growth [6]	normalized growth [7]	normalized growth [8]	normalized growth [9]	normalized growth [10]	normalized growth (locus YPL055C, strain LGE1, hits give low values)	normalized growth [11]	normalized growth (locus YMR263W, strain SAP30, hits give low values)	normalized growth (locus YNL128W, strain TEP1, hits give low values)	normalized growth (locus YNL322C, strain KRE1, hits give low values)
CC(C(O)c1ccc(O)cc1)N1CCC(Cc2ccccc2)CC1 (centres undefined)	0.932	1.03	0.959	0.872 (active)	0.94	1.01	1.01	0.785 (active)	0.994	0.935	1.03	1.03	1.04	0.75 (active)	0.944 (active)			
C[C@@H](CN1CCC(Cc2ccccc2)CC1)[C@@H](O)c1ccc(O)cc1		1.07	0.996		1.01	1.01	0.996		1.05	0.993	0.999	1.02	1		0.99	1	1.03	0.979
